This is an account of results in PubChem BioAssay (Tox21).

Structures are written as SMILES. Values without a mark were called inactive. Results filed as inconclusive are left out. Calls of active or inactive are those of the source. Unless noted, calls follow the shape of the dose curve; as a rule, active = well fitted curve in the direction sought with a large enough effect in the repeat runs; inconclusive = weak or mixed curves; inactive = no such curve, though single readings can be large; an effect the other way counts as inactive or inconclusive.

Assay [1] deals with Luciferin 4-monooxygenase (Photinus pyralis) (UniProt P08659). The experiment in a line: qHTS assay to identify small molecule inhibitors of firefly luciferase (AID 1224835). Also: nearly all actives have a fitted effect of over 25% in size. Also: potency is read from the fitted curve at half-maximal effect. The method, boiled down: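 Inhibition of purified Photinus luciferase is measured by luminescence. Substrate levels (D-luciferin, ATP) sit at their KM values. Each compound is tested in a concentration series.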
Chain of Luciferin 4-monooxygenase (Photinus pyralis) (P08659 whole entry, looked up): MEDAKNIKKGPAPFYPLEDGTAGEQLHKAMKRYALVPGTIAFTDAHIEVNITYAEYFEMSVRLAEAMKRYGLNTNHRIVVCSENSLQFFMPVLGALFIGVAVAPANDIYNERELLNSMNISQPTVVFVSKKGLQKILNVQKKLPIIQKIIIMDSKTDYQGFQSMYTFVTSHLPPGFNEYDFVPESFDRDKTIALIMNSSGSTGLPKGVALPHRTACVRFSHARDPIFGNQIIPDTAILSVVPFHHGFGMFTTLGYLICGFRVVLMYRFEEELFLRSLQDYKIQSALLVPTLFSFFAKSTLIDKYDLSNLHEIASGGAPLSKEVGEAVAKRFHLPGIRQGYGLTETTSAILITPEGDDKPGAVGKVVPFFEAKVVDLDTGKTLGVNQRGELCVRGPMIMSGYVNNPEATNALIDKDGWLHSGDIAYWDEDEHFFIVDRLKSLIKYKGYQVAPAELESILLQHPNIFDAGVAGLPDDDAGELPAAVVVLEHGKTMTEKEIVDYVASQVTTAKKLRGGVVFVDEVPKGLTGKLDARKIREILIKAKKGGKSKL

Assay [2] can be described thus: qHTS assay to identify small molecule agonists of the constitutive androstane receptor (CAR) signaling pathway - cell viability counter screen (AID 1224836). Also: % is scaled to controls: 0 for no effect and ±100 for the full control effect; nearly all actives have a fitted effect of over 45% in size. In a few lines:
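Multiplexed viability check: HepG2-CYP2B6-hCAR cells, 15-point compound dosing, 0.75 uM PK11195 final, 23 h at 37 C, CellTiter-Fluor fluorescence.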

A short description of assay [3]: qHTS assay to identify small molecule antagonists of the constitutive androstane receptor (CAR) signaling pathway - cell viability counter screen (AID 1224837). Also: % is scaled to controls: 0 for no effect and ±100 for the full control effect; nearly all actives have a fitted effect of over 45% in size. The method, boiled down:
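Viability was measured with CellTiter-Fluor in a HepG2 line carrying stably transfected hCAR and a CYP2B6-2.2kb construct. Cells were exposed for 23 hr at 37 C to 15 compound concentrations with 50 nM CITCO as agonist.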

The target in assay [4] is Nuclear receptor subfamily 1 group I member 3 (Homo sapiens) (UniProt Q14994). The assay is described as follows: qHTS assay to identify small molecule antagonists of the constitutive androstane receptor (CAR) signaling pathway (AID 1224838).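 Also: HepG2 cells stably expressing hCAR with CYP2B6 luciferase reporter stimulated by CITCO; % is scaled to controls: 0 for no effect and ±100 for the full control effect; nearly all actives have a fitted effect of over 40% in size.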 The method, boiled down: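 Antagonist mode used CITCO at a final 50 nM to activate CAR in human hepatoma HepG2 cells carrying stable hCAR and a 2.2 kb CYP2B6 promoter-luciferase construct. Compounds were tested at 15 concentrations over 24 h, with luminescence as the end point.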
Chain of Nuclear receptor subfamily 1 group I member 3 (Homo sapiens) (Q14994 whole entry, looked up): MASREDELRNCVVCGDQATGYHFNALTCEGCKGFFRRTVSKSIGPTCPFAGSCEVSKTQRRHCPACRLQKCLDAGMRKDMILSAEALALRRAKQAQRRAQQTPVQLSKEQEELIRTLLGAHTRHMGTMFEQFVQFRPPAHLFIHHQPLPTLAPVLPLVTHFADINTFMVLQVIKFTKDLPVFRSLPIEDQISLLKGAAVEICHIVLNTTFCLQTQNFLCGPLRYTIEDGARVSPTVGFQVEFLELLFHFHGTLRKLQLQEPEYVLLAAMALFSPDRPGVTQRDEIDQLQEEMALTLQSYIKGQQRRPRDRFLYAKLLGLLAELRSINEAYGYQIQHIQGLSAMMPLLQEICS

The target is the same in assay [5]. The assay is described as follows: qHTS assay to identify small molecule agonists of the constitutive androstane receptor (CAR) signaling pathway (AID 1224839). Also: % is scaled to controls: 0 for no effect and ±100 for the full control effect; nearly all actives have a fitted effect of over 15% in size. In a few lines: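 Using human hepatoma HepG2 cells engineered with hCAR and a CYP2B6-2.2kb reporter, 15-concentration compound series were incubated 24 h alongside PK11195 at 0.75 uM final, with luminescence quantified afterwards.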

The nature of assay [6]: qHTS assay to identify small molecule antagonists of the estrogen related receptor signaling pathway with the pleiotropic PPARgamma coactivator (PGC) from Tox21 10K library - cell viability counter screen (AID 1224840; active = well fitted cell-killing curve with a large enough effect in the repeat runs, not every such curve was filed as active; also: nearly all actives have a fitted effect of over 40% in size; also: potency is read from the fitted curve at half-maximal effect). In a few lines:
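Multiplexed viability counter screen in the PGC/ERR cell line: cells treated with DMSO-dissolved compounds for 17.5 hours at 37 C, then viability measured as CellTiter-Fluor fluorescence.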

Assay [7] addresses Thyrotropin receptor (Homo sapiens) (UniProt P16473). The assay is described as follows: qHTS assay to identify small molecule agonists of the thyroid stimulating hormone receptor (TSHR) signaling pathway (AID 1224843; calls by dose curve; also: % is scaled to controls: 0 for no effect and ±100 for the full control effect; nearly all actives have a fitted effect of over 45% in size). In a few lines: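 Agonist activity read as cAMP rise via d2/cryptate HTRF competition, 1 h room-temperature detection, in HEK293 cells expressing TSHR. Fifteen-point titrations, each run in triplicate, with a 30 min room-temperature incubation beforehand.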

Assay [8] can be described thus: qHTS assay to identify small molecule agonists of the hypoxia (HIF-1) signaling pathway - cell viability counter screen (AID 1224844; calls by dose curve; also: % is scaled to controls: 0 for no effect and ±100 for the full control effect; nearly all actives have a fitted effect of over 50% in size). In a few lines: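 Cytotoxicity was measured in parallel with the HRE-driven beta-lactamase readout: after 17 hrs of compound exposure at 37C, HRE-bla ME-180 cells received CellTiter-Glo and luminescence was recorded 30 min later.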

Assay [9] in a line: qHTS assay to identify small molecule agonists of the hypoxia (HIF-1) signaling pathway (AID 1224846; active = well fitted activation curve with a large enough effect in the signal ratio in the repeat runs, not every such curve was filed as active; the % refers to the signal ratio; also: % is scaled to controls: 0 for no effect and ±100 for the full control effect). In a few lines: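 Compounds from the Tox21 10K library, dissolved in DMSO, are tested for induction of a hypoxia response element–controlled beta-lactamase reporter in ME-180 cells. Exposure lasts 17 hrs at 37C after a 5 hr settling period, followed by CCF4-AM FRET substrate.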

Assay [10] is described as follows: qHTS assay to identify small molecule agonists of H2AX - cell viability counter screen (AID 1224847; calls by dose curve;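 also: wild-type CHO-K1 cells; top concentration of the series differs between compounds; % is scaled to controls: 0 for no effect and ±100 for the full control effect; nearly all actives have a fitted effect of over 30% in size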). In a few lines:
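After overnight plating of 1000 CHO-K1 cells per well, a 15-concentration compound series was applied for 3 hr at 37C. Luminescence from CellTiter-Glo, read following 30 min at room temperature, reflected cell viability.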

Assay [11] in a line: qHTS RealTime-Glo MT Cell Viability Assay in HepG2 cells - 24 hour (AID 1224867). Also: % is scaled to controls: 0 for no effect and ±100 for the full control effect; nearly all actives have a fitted effect of over 50% in size. In a few lines: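 HepG2 cells (600/well) were dispensed with RealTime-Glo reagents, incubated 5 h at 37 °C, then treated with compounds in DMSO for up to 40 h. Nonlytic NanoLuc luminescence reflecting viable cells was read at each stated time point.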
Assay [12] is described as follows: qHTS RealTime-Glo MT Cell Viability Assay in HEK293 cells - 32 hour (AID 1224868). Also: nearly all actives have a fitted effect of over 50% in size. Also: potency is read from the fitted curve at half-maximal effect. In a few lines: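 HEK293 cells seeded with NanoLuc/prosubstrate reagent, rested 5 h at 37 C, then dosed and kept at 37 C up to 40 h. Nonlytic real-time luminescence from viable cells read at 0, 8, 16, 24, 32 and 40 h.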
A short description of assay [13]: A CellTox Green Cytotoxicity Assay to monitor cytotoxicity in HEK293 cells - 0 hour (AID 1224869). Also: % is scaled to controls: 0 for no effect and ±100 for the full control effect; nearly all actives have a fitted effect of over 50% in size. The method, boiled down:
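Cells (HEK293, 600/well) and dye reagent are dispensed together. After 5 h at 37 C, 23 nL compound is pinned in. Plates stay at 37 C for 40 h with fluorescence read at 0h, 8h, 16h, 24h, 32h and 40h.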

A short description of assay [14]: qHTS RealTime-Glo MT Cell Viability Assay in HepG2 cells - 40 hour (AID 1224870). In a few lines: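 Real-time viability: cells seeded at 600 per well together with NanoLuc and cell-permeant prosubstrate, compounds added after 5 h incubation. Luminescence tracked at 0, 8, 16, 24, 32 and 40 h of exposure.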
Assay [15] can be described thus: qHTS assay to identify small molecule antagonists of the estrogen related receptor signaling pathway with the pleiotropic PPARgamma coactivator (PGC) from Tox21 10K library (AID 1224841; call rule not given here; also: potency is read from the fitted curve at half-maximal effect). In a few lines: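 Steps: plate 2,000 PGC/ERR cells per well; incubate 6 h at 37 C with 5% CO2; transfer compounds from DMSO stocks by pin tool; incubate 18 h at 37 C; add One-Glo; measure luminescence 30 min later.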

The nature of assay [16]: qHTS assay to identify small molecule agonists of the estrogen related receptor signaling pathway with the pleiotropic PPARgamma coactivator (PGC) from Tox21 10K library (AID 1224842). Also: % is scaled to controls: 0 for no effect and ±100 for the full control effect; nearly all actives have a fitted effect of over 15% in size. In a few lines: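 Luminescence from One-Glo (30 min, room temperature) measured after PGC/ERR cells had 18 h at 37 C with pinned compound (23 nL in DMSO). Cells had been seeded at 2,000 per well and pre-incubated 6 h.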

Assay [17] is described as follows: qHTS assay to identify small molecule antagonists of the estrogen related receptor (ERR) signaling pathway from Tox21 library (AID 1224848). Also: nearly all actives have a fitted effect of over 50% in size. Also: potency is read from the fitted curve at half-maximal effect. In a few lines:
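Luciferase luminescence (ONE-Glo, 30 min room temperature) was the read-out. Cells of the NTP-supplied ERR line, 2,000 per well, were given 6 h at 37 C before compound addition in DMSO and 18 h exposure at 37 C.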

A short description of assay [18]: qHTS assay to identify small molecule agonists of the estrogen related receptor (ERR) signaling pathway from Tox21 library (AID 1224849; calls by dose curve; also: % is scaled to controls: 0 for no effect and ±100 for the full control effect; nearly all actives have a fitted effect of over 15% in size). Particulars: ERR reporter cell line, ONE-Glo luciferase, 18 h; at 92.4 µM (top of the series) unless noted. In a few lines:
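Cells carrying the ERR reporter were plated and allowed to settle for 6 h, exposed to library compounds for 18 h at 37 C, then lysed with ONE-Glo and luminescence measured.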

A short description of assay [19]: qHTS assay to identify small molecule agonists of H2AX (AID 1224845; active = well fitted activation curve with a large enough effect in the signal ratio in the repeat runs, not every such curve was filed as active; the % refers to the signal ratio; also: % is scaled to controls: 0 for no effect and ±100 for the full control effect). The method, boiled down:
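Phospho-H2AX Ser139 measured by HTRF (ex 320 nm; em 665 and 620 nm) after 24 hr antibody incubation. Compounds, 15 concentrations, 0.76% DMSO, were applied to CHO-K1 cells for 3hr at 37C before lysis.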

Assay [20] can be described thus: qHTS assay to identify small molecule antagonists of the estrogen related receptor (ERR) signaling pathway from Tox21 library - cell viability counter screen (AID 1224834). Also: potency is read from the fitted curve at half-maximal effect; nearly all actives have a fitted effect of over 30% in size. In a few lines: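 ERR cells, 2,000/well; 6 h settle at 37 C/5% CO2; pin-tool compound transfer in DMSO; 17.5 h at 37 C; CellTiter-Fluor, 30 min; fluorescence intensity.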

Chain of Thyrotropin receptor (Homo sapiens) (P16473 whole entry, looked up): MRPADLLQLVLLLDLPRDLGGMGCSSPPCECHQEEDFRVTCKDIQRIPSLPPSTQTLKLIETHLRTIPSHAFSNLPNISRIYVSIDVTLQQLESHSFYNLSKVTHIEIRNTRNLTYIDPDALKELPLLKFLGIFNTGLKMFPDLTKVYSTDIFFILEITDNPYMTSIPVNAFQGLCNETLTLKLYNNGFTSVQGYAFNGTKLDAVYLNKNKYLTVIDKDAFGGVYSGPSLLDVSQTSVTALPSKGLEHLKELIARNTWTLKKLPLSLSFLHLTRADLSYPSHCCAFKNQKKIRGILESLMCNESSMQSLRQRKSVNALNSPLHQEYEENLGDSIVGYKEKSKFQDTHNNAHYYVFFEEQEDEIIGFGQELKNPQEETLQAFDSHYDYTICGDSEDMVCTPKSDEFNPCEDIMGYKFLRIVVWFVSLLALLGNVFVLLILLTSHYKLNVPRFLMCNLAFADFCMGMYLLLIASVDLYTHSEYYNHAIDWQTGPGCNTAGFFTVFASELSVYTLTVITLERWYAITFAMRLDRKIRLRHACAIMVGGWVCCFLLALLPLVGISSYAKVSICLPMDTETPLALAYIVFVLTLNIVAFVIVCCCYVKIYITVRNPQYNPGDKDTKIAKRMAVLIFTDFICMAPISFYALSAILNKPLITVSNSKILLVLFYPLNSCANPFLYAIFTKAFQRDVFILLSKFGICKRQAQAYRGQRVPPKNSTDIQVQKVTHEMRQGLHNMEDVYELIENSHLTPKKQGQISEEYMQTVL

For the compound `CN1CC(=O)N2[C@H](c3ccc4c(c3)OCO4)c3[nH]c4ccccc4c3C[C@@H]2C1=O`, the Potency entry in assay [1], in [2], in [3], in assay [4], in [5] and in assay [6] was “inactive” in each case. The Potency entry in assay [7], in [8], in [10], in [11], in assay [12] and in [13] was “inactive” each time. For the same compound, the Potency entry in [14] is “inactive”. In addition, the outcome in assay [9] was inactive.
Regarding `CCOC(=O)c1ccccc1C(=C1C=C(Br)C(=O)C(Br)=C1)c1cc(Br)c(O)c(Br)c1`, the Potency was 66.8 µM (active) in assay [1], 51.3 µM (active) in assay [15] and 45.7 µM (active) in assay [17]. Also, the Potency result in assay [2], in assay [3], in assay [16], in assay [7], in [10] and in [11] was “inactive” throughout. Further, the Potency entry in assay [13] and in assay [14] was “inactive” each time. The activity change, positive = activation in assay [18] was -32.1% [at 42.5 µM].
For `CN(C(=O)CN(CCO)CC(=O)N(C)C(C)(C)Cc1ccccc1)C(C)(C)Cc1ccccc1`, the Potency entry in assay [1], in [2], in assay [3], in assay [4], in [5] and in assay [6] was “inactive” in each case. Besides, the Potency result in [15], in assay [16], in assay [8], in [19] and in assay [13] was “inactive” each time. In [18], the activity change, positive = activation is -27.5% [at 42.5 µM]. Moreover, the Potency in assay [12] was 19 µM (active).
`c1cc(N(CC2CO2)CC2CO2)ccc1Cc1ccc(N(CC2CO2)CC2CO2)cc1` (centres undefined): the Potency was 43.3 µM (active) in [20]; 30.6 µM (active) in assay [6]; 27.3 µM (active) in [15]; 21.7 µM (active) in [17]; 34.7 µM (active) in [12]. The Potency entry in assay [5], in assay [16], in assay [10] and in [13] was “inactive” each time. Moreover, the activity change, positive = activation in [18] was -66.1%.
As to `Oc1ccc(Cl)c2cccnc12`, the Potency result in assay [1], in assay [6], in [16], in assay [7], in [8] and in assay [10] was “inactive” each time. In addition, the Potency result in assay [11], in [13] and in assay [14] was “inactive” in each case. In addition, the Potency is 4.73 µM (active) in assay [15] and 29.8 µM (active) in assay [17]. Moreover, the outcome in assay [9] was inactive. In assay [18], the activity change, positive = activation was -56.3% [at 42.5 µM].
Take `C/C=C(/C(=C/C)c1ccc(O)cc1)c1ccc(O)cc1`: the Potency result in assay [1], in [2], in [3], in assay [4], in assay [5] and in [6] was “inactive” throughout. Moreover, the Potency entry in [7], in assay [8], in assay [19], in assay [11], in assay [13] and in assay [14] was “inactive” in each case.
Consider `NC1[C@H]2CN(c3nc4c(cc3F)c(=O)c(C(=O)O)cn4-c3ccc(F)cc3F)C[C@@H]12` (some centres undefined), for which the Potency result in assay [1], in [2], in [4], in assay [6], in assay [15] and in assay [7] was “inactive” throughout. Further, the Potency result in [8], in assay [19], in assay [10], in assay [17], in assay [11] and in [12] was “inactive” each time. In addition, the Potency result in [13] is “inactive”. Also, the compound was called inactive in assay [9]. Also, the activity change, positive = activation in assay [18] was 59.2% [at 42.5 µM] (active).
